Drawing on PubChem BioAssay (Tox21), this text covers Potency and max activation for twelve compounds.

A short description of test [1]: qHTS assay to identify small molecule agonists of the progesterone receptor (PR) signaling pathway - cell viability counter screen (AID 1346799; calls by dose curve; note: nearly all actives have a fitted effect of over 45% in size; note: potency is the fitted concentration of half-maximal effect). Put shortly:
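Multiplexed viability read: CellTiter-Glo luminescence, 30 min RT, following LiveBLAzer FRET measurement on PR-UAS-bla HEK293T cells exposed to compounds 16 hr.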
(qHTS replaces the single test concentration by a dilution series.)

Test [2] is described as follows: qHTS assay to identify small molecule antagonists of the TGF-beta/Smad signaling pathway - cell viability counter screen (AID 1346824). Note: nearly all actives have a fitted effect of over 50% in size. Note: potency is the fitted concentration of half-maximal effect. Put shortly: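 SBE-bla HEK 293T cells were plated overnight at 37 C, then given compounds in DMSO plus TGF-beta1 (added as 0.25 ng/mL solution) for 5 hr. After the bla read, CellTiter-Glo was added to the same wells and luminescence read after 30 min at room temperature.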

Test [3] can be described thus: qHTS assay to identify small molecule agonists of the TGF-beta/Smad signaling pathway - cell viability counter screen (AID 1346829). Note: nearly all actives have a fitted effect of over 45% in size. Note: potency is the fitted concentration of half-maximal effect. Put shortly: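 Same-well cytotoxicity: CellTiter-Glo added after the 2 hr room-temperature beta-lactamase substrate step, luminescence measured 30 min later; cells had 5 hr of compound at 37 C.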
Test [4] has as its target Thyrotropin-releasing hormone receptor (Homo sapiens) (UniProt P34981). Briefly: qHTS assay to identify small molecule antagonists of the thyrotropin-releasing hormone receptor (TRHR) signaling pathway (AID 1346877; active = well fitted inhibition curve with a large enough effect in the repeat runs, not every such curve was filed as active; note: series mostly up to about 51 µM). Put shortly:
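Calcium signal in dye-loaded TRHR/HEK293 cells; compounds added 5 min before TRH (1 nM final); fluorescence monitored 3 min at 1 s steps.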

For test [5] the target is unchanged. Briefly: qHTS assay to identify small molecule agonists of the thyrotropin-releasing hormone receptor (TRHR) signaling pathway (AID 1346891; calls by dose curve; note: series mostly up to about 58 µM). In outline:
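Readout was intracellular calcium fluorescence in TRHR-Hek293 cells. Cells were incubated 18 h, dye-loaded 2 h at 37 °C, and treated with compound in agonist mode.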

Test [6] can be described thus: Human pregnane X receptor (PXR) small molecule agonists, qHTS cell viability counter screen (AID 1346977). Note: nearly all actives have a fitted effect of over 50% in size. Note: potency is the fitted concentration of half-maximal effect. In outline: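 In each well, the PXR reporter HepG2 line was checked for viability: CellTiter-Fluor reagent added 23hr post-dosing, fluorescence read after 1hr incubation at 37C.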
Test [7] in a line: Caspase-3/7 induction in CHO-K1 cells by small molecules, qHTS cell viability counter screen (AID 1346979). Note: nearly all actives have a fitted effect of over 35% in size. Note: potency is the fitted concentration of half-maximal effect. In outline: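 Following a 5hr settling period, CHO-K1 cells at 1,500 per well received DMSO-dissolved compounds. Cell viability was quantified 16hr later by CellTiter-Fluor fluorescence, measured after 1hr with reagent at 37C.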
Test [8] is described as follows: Caspase-3/7 induction in CHO-K1 cells by small molecules, qHTS assay (AID 1346980). Note: nearly all actives have a fitted effect of over 15% in size. In outline: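 Wild-type cells were seeded at 1,500 per well and settled 5 hr at 37 C, 5% CO2, then exposed to DMSO-dissolved compounds for 17 hr. Caspase-Glo 3/7 reagent was added, and luminescence was read after 30min at room temperature.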
Test [9] is described as follows: Caspase-3/7 induction in HepG2 cells by small molecules, qHTS cell viability counter screen (AID 1346981). Note: nearly all actives have a fitted effect of over 30% in size. Note: potency is the fitted concentration of half-maximal effect. Put shortly: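 After a 5-hr attachment period at 37 C and 5% CO2, wild-type HepG2 cells received compounds in DMSO. Sixteen hours later CellTiter-Fluor was dispensed and the fluorescent signal quantified after a further hour.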
Test [10] addresses Nuclear receptor subfamily 1 group I member 2 (Homo sapiens) (UniProt O75469). Briefly: Human pregnane X receptor (PXR) small molecule agonists, qHTS assay (AID 1346982). Note: nearly all actives have a fitted effect of over 35% in size. Note: potency is the fitted concentration of half-maximal effect. Put shortly: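 Tox21 qHTS; PXR-Luc HepG2; compounds pinned from DMSO; 24 hr, 37 C; ONE-Glo luciferase detection, 30 min room temperature.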
Test [11] in a line: qHTS assay to identify small molecule antagonists of the progesterone receptor (PR) signaling pathway - cell viability counter screen (AID 1346798). Note: nearly all actives have a fitted effect of over 50% in size. Note: potency is the fitted concentration of half-maximal effect. In outline: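 In the same plates used for the beta-lactamase readout, cell viability of compound- and R5020-treated PR-UAS-bla HEK293T cells (16 hr, 37C) was assessed by CellTiter-Glo luminescence.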
A short description of test [12]: Caspase-3/7 induction in HepG2 cells by small molecules, qHTS assay (AID 1346978). Note: nearly all actives have a fitted effect of over 15% in size. Note: potency is the fitted concentration of half-maximal effect. Put shortly: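 Wild-type HepG2 cells (2,000/well) were settled 5 h at 37 C, 5% CO2, then exposed to compounds in DMSO for 17 h. Caspase-3/7 activity was read by luminescence 30 min after adding Caspase-Glo 3/7 reagent at room temperature.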
The target of test [13] is Cytochrome P450 2D6 (Homo sapiens) (UniProt P10635). Briefly: Cytochrome P450 Family 2 Subfamily D Member 6 (CYP2D6) small molecule antagonists: luciferase reporter qHTS assay (AID 1671196). Note: nearly all actives have a fitted effect of over 50% in size. Note: potency is the fitted concentration of half-maximal effect. In outline:
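Room-temperature luminescent CYP2D6 activity assay: compound preincubated 10 min with enzyme–substrate mix, NADPH-initiated reaction 1 h, detection reagent 20 min before reading.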
Background: Reporter assays use an easily measured gene product as a stand-in for the process of interest.

In test [14] the target is Cytochrome P450 2C19 (Homo sapiens) (UniProt P33261). Put plainly: Cytochrome P450 Family 2 Subfamily C Member 19 (CYP2C19) small molecule antagonists: luciferase reporter qHTS assay (AID 1671197). Note: nearly all actives have a fitted effect of over 65% in size. Note: potency is the fitted concentration of half-maximal effect. Put shortly: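 Quantitative high-throughput screen of the Tox21 library using CYP2C19 with proluciferin substrate. Reaction: NADPH regeneration, 37C, 1 h, after 10 min compound preincubation at room temperature. Readout: luminescence.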

Test [15] in a line: qHTS assay to identify small molecule agonists of the TGF-beta/Smad signaling pathway (AID 1346859; active = well fitted activation curve with a large enough effect in the signal ratio in the repeat runs, not every such curve was filed as active; the % refers to the signal ratio; note: series mostly up to about 77 µM). In outline: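 Screening used HEK 293T SBE-bla cells at 4,000/well. Test agents: 5 hr, 37 C. Detection: FRET substrate, 2 hr RT, then excitation 405 nm with emissions at 460 and 530 nm.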
Test [16] concerns the target Nuclear receptor subfamily 1 group I member 2 (Rattus norvegicus) (UniProt Q9R1A7). Put plainly: Rat pregnane X receptor (rPXR) activation by small molecules, qHTS assay (AID 1346983). Note: nearly all actives have a fitted effect of over 20% in size. The note with it: rPXR luciferase reporter cells, One-Glo luminescence, 24 h; max activation: stronger effect = higher value. In outline:
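Cell-based rPXR luciferase reporter assay, 2,000 cells per well, rested 5hr at 37 C before compound addition in DMSO, then 24 hr at 37 C. One-Glo reagent was added and luminescence read after 30 min at room temperature.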

Test [17] has as its target Nuclear receptor subfamily 1 group I member 2 (Homo sapiens) (UniProt O75469). Briefly: CYP3A4 induction through human pregnane X receptor (PXR) by small molecules, qHTS assay (AID 1346984). Note: nearly all actives have a fitted effect of over 40% in size. In outline: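 Cells (DPX-2; HepG2 with PXR element plus CYP3A4-promoter luciferase) settled 5hr, then were treated 24hr at 37C. A 3hr, 3uM-final Luciferin-IPA step preceded luminescence measurement with One-Glo.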

Test [18] has the same target. Put plainly: Human pregnane X receptor (PXR) activation by small molecules, qHTS assay (AID 1346985). Note: nearly all actives have a fitted effect of over 40% in size. Put shortly:
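DPX-2 cells (HepG2 co-transfected with a PXR response element and a CYP3A4-promoter luciferase construct) were seeded at 2,000 per well, rested 5 hr at 37C, then exposed to DMSO-dissolved compounds for 24 hr. Activation was read as luciferase luminescence.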

Values without a mark were called inactive. Results filed as inconclusive are left out. Activity calls are given as the source filed them. Unless noted, calls come from the whole dose curve; as a rule, active = well fitted curve in the direction sought with a large enough effect in the repeat runs; inconclusive = weak or mixed curves; inactive = no such curve, though single readings can be large; an effect the other way counts as inactive or inconclusive.
% is set by controls: 0 for no effect and ±100 for the full control effect.

Chain of Cytochrome P450 2D6 (Homo sapiens) (P10635 whole entry, looked up): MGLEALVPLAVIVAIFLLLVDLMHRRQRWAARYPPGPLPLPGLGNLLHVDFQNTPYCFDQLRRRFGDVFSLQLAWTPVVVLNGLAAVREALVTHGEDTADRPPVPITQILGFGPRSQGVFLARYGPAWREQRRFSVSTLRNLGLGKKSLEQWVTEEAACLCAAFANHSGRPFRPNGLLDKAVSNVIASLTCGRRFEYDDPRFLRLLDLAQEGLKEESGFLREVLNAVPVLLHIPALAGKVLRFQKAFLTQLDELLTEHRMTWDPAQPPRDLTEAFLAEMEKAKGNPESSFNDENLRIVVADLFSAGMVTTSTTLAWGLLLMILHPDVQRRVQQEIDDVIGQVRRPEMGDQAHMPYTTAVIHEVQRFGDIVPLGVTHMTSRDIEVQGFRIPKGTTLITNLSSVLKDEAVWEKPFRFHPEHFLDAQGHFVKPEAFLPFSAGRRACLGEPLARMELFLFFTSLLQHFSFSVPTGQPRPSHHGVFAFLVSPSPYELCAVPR
Chain of Cytochrome P450 2C19 (Homo sapiens) (P33261 whole entry, looked up): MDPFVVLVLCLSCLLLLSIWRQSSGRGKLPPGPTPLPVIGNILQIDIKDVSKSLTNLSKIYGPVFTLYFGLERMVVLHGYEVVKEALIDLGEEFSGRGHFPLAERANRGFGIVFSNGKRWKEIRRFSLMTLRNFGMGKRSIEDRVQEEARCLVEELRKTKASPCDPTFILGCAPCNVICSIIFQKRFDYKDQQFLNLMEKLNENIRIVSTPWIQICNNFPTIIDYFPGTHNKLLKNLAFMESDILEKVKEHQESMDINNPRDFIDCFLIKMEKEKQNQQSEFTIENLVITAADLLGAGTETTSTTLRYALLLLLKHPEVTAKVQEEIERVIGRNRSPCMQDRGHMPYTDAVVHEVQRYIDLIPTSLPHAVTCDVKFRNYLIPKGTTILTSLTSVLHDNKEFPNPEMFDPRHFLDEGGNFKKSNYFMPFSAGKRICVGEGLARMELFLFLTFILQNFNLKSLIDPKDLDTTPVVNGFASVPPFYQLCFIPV
Chain of Nuclear receptor subfamily 1 group I member 2 (Homo sapiens) (O75469 whole entry, looked up): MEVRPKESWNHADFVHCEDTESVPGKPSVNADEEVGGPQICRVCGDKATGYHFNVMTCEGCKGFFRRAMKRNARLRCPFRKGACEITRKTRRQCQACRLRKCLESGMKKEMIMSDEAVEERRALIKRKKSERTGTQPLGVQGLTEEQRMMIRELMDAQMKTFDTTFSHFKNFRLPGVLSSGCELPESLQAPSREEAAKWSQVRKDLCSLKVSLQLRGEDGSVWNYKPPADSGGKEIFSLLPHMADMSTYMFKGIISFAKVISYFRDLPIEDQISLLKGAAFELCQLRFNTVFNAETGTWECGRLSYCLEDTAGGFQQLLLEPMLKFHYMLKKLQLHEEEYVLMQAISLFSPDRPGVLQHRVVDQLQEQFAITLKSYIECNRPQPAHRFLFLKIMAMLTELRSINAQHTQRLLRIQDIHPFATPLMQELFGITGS
Chain of Thyrotropin-releasing hormone receptor (Homo sapiens) (P34981 whole entry, looked up): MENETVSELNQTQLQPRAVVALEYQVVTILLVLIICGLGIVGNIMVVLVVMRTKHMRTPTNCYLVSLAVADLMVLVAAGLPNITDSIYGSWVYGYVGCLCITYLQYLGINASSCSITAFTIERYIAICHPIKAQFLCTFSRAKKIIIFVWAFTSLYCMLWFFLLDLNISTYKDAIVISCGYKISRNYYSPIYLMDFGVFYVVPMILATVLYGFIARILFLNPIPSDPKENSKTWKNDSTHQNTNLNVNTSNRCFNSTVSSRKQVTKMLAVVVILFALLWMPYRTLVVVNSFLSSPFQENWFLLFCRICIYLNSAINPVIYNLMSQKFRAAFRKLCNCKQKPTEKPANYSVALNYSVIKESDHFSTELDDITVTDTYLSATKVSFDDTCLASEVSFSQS
Chain of Nuclear receptor subfamily 1 group I member 2 (Rattus norvegicus) (Q9R1A7 whole entry, looked up): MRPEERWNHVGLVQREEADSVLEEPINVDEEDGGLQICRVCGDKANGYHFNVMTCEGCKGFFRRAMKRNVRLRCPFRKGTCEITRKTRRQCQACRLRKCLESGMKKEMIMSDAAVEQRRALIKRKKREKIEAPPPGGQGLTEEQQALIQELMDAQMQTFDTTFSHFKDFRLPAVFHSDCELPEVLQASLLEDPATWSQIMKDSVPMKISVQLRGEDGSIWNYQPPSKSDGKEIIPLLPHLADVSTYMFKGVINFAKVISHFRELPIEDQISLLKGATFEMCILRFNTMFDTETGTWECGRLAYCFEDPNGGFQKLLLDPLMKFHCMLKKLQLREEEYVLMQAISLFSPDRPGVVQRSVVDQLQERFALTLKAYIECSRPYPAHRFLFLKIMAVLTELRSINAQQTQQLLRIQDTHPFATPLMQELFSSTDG

Take `c1cc(OCC2CO2)cc(OCC2CO2)c1` (stereo unspecified): the Potency was 60.6 µM (active) in test [1]; 60.6 µM (active) in test [6]; 60.6 µM (active) in test [7]; 60.6 µM (active) in test [9]; 21.5 µM (active) in test [10]. Besides, the Potency entry in [2], in test [3], in [4], in test [5] and in test [8] was “inactive” throughout.
As to `CCN(CC)c1ccc(N)cc1`, the Potency in test [11] was 44.5 µM (active); in test [1] it was 44.5 µM (active); in [6], 15.8 µM (active); in test [7], 22.3 µM (active); in test [9] it was 25 µM (active); in [13], 13 µM (active). Also, the Potency in [14] was 9.18 µM (active). Further, the Potency entry in test [4], in test [5], in test [12], in [8] and in test [10] was “inactive” throughout.
`Cc1cccc(C)c1NC(=O)CN1CCN(CCCC(c2ccc(F)cc2)c2ccc(F)cc2)CC1`: the Potency in test [11] is 29.8 µM (active); in [6] it was 23.7 µM (active); in test [7] it was 29.8 µM (active); in test [9], 21.1 µM (active); in test [13], 2.45 µM (active); in test [14], 43.6 µM (active). Besides, the Potency result in [2], in test [3], in [15], in test [5], in test [10] and in test [17] was “inactive” throughout. In [18], the Potency result was “inactive”. In addition, the max activation in test [16] was 3.4%.
For `O=C(NO)c1ccccc1`, the Potency entry in test [3], in test [15], in test [4], in test [5], in test [6] and in test [12] was “inactive” each time. Besides, the Potency result in test [8] and in test [9] was “inactive” each time. For the same compound, the Potency in test [7] was 65.3 µM (active); in [10] it was 29.2 µM (active); in test [13] it was 60.2 µM (active).
Regarding `CCC(C)c1cc([N+](=O)[O-])cc([N+](=O)[O-])c1OC(=O)OC(C)C` (stereo unspecified), the Potency result in test [11], in test [2], in [3], in test [5], in [12] and in test [8] was “inactive” each time. Also, the Potency in test [6] is 34.4 µM (active); in test [7], 61.1 µM (active); in test [10] it was 61.1 µM (active).
For the compound `Cc1c(-c2ccc(O)cc2)n(Cc2ccc(OCCN3CCCCCC3)cc2)c2ccc(O)cc12`, the Potency in [11] is 33.5 µM (active); in test [1], 29.8 µM (active); in [6] it was 23.7 µM (active); in test [7], 29.8 µM (active); in [9] it was 29.8 µM (active); in [10] it was 9.44 µM (active).
For `C=C[C@](C)(O)CC[C@@H]1[C@@]2(C)CCCC(C)(C)[C@@H]2CC[C@@]1(C)O`, the Potency entry in test [3], in test [15] and in test [8] was “inactive” in each case. Besides, the Potency in test [12] is 68.6 µM (active); in test [7], 54.5 µM (active); in test [10], 9.69 µM (active); in test [14], 1 µM (active).
Turning to `CCCCCCCCCCCCCOP(=O)(O)O`, the Potency entry in test [1], in [3], in [15], in [6], in [12] and in [7] was “inactive” each time. In addition, the Potency entry in [9] and in test [10] was “inactive” throughout. Moreover, in test [14], the Potency was 79.6 µM (active).
For `O=C(Nc1ccc(Cl)cc1)Nc1ccc(Cl)c(C(F)(F)F)c1`, the Potency in test [3] was 15.1 µM (active); in [6], 7.5 µM (active); in [7] it was 11.9 µM (active); in test [9], 29.8 µM (active); in [10] it was 9.44 µM (active); in test [14] it was 17.4 µM (active). For the same compound, the Potency entry in test [15], in [4], in test [5] and in test [12] was “inactive” throughout.
In the case of `O=C1c2c(O)ccc([N+](=O)[O-])c2C(=O)c2c([N+](=O)[O-])ccc(O)c21`, the Potency was 48.5 µM (active) in test [2]; 48.5 µM (active) in [3]; 13.6 µM (active) in [6]; 12.1 µM (active) in [7]; 24.1 µM (active) in test [9]; 31.4 µM (active) in test [13]. Further, the Potency in test [14] is 12.5 µM (active). The Potency result in test [15], in [12], in [8] and in [10] was “inactive” each time.
Regarding `Oc1ccc(-c2ccc(O)cc2)cc1`, the Potency entry in [1], in [3], in test [15], in test [4], in [5] and in [12] was “inactive” each time. Further, the Potency entry in test [8] and in test [14] was “inactive” each time. Also, in [10], the Potency is 48.9 µM (active).
For `C=C(c1ccc(C(=O)O)cc1)c1cc2c(cc1C)C(C)(C)CCC2(C)C`, the Potency in test [11] was 54.5 µM (active); in test [12] it was 68.6 µM (active); in test [7], 61.1 µM (active). The Potency result in test [2], in test [3], in [15], in test [6], in [10] and in test [17] was “inactive” throughout. The Potency entry in test [18], in test [13] and in [14] was “inactive” throughout. Also, the max activation in test [16] is -18.2%.
